# Screening data from PubChem BioAssay.
# The list is not random: actives were taken first. Their share in the collection is about 11%.
# Pf growth 96h = inhibits malaria parasite growth, 96 h. P. falciparum luciferase reporter growth, 96 h. Potency, µM (top dose mostly 28.7 µM), for inactives: at the top dose activity change, negative = inhibition, usual class: inhibitors. actives 6.9% (n = 320,000). AID 504834
#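 Delayed-death screen, second-generation endpoint: infected erythrocytes, 2% hematocrit, 0.05% parasitemia final; 96 hours at 37 C, 5% CO2; luciferase detection reagent; luminescence decrease equals reduced growth.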
# AmpC inh detg = AmpC beta-lactamase inhibition with detergent present; P00811; AmpC hydrolysis of nitrocefin, absorbance 480 nm, 0.01% Triton; Potency, µM (titrated, usually from 114 µM), without a hit: at the highest dose activity change, negative = inhibition, hits mostly inhibitors; actives 0.041% (n = 370,000);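 note: 0% = no-compound wells and -100% = no-enzyme wells; nearly all actives have a fitted effect of over 25% in size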
# Target sequence (P00811 whole entry, looked up): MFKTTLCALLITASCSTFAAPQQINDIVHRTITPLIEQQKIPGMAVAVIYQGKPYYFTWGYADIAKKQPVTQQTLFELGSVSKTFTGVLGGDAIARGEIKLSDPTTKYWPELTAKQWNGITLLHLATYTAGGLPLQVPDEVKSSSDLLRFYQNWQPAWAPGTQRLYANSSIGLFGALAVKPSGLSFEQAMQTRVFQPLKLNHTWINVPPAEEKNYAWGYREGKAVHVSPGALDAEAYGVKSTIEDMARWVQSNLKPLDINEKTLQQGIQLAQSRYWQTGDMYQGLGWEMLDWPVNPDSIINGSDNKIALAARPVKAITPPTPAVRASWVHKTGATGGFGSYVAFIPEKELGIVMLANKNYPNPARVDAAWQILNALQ
#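 AmpC (5.3 nM in the dispensed reagent) in 20 mM phosphate pH 7.0 with 0.01% (detergent screen) or 0.0001% Triton X-100 was preincubated with compounds for 15 min at room temperature. Nitrocefin was then added from an 800 uM solution, and hydrolysis was followed at 480 nm.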
# Pf growth 48h = inhibits P. falciparum growth in the first generation, 48 h. AID 504832. Potency, µM (doses to about 28.7 µM), for inactives: top-dose activity change, negative = inhibition, actives largely listed as inhibitors. P. falciparum luciferase growth in erythrocytes, 48 h. actives 5.9% (n = 310,000)
#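 Luciferase-expressing parasites in RBCs, 2% Hct / 0.1% parasitemia final; RPMI 1640 + 0.5% Albumax; 37 C, 5% CO2, one generation; luminescence read-out, lower signal = inhibition.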
# AmpC inh no detg = blocks E. coli AmpC beta-lactamase in detergent-free assay; AmpC nitrocefin hydrolysis, absorbance 480 nm, 0.0001% Triton; AID 485341; Potency, µM (top dose mostly 57.1 µM), for the others: top-dose activity change, negative = inhibition, actives largely listed as inhibitors; P00811; actives 0.52% (n = 330,000);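 note: plate controls were no compound for no effect and no enzyme for full effect; nearly all actives have a fitted effect of over 20% in size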
#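 20 mM phosphate pH 7.0 + 0.01% (detergent screen) or 0.0001% Triton X-100; 5.3 nM AmpC reagent; cpd preinc 15 min RT; nitrocefin (800 uM stock) to start; A480 q20 s × 4 min; Activity was normalised to no-enzyme and no-compound control wells.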
# HCV inhibitor = inhibitors of hepatitis C virus infection; actives 3.4% (n = 340,000); AID 651820; Huh7.5.1 HCVcc-Cre infection, luciferase reporter, 44 h; Potency, µM (series often up to 41.8 µM), inactives show at the top dose activity change, negative = inhibition, most hits filed as inhibitors
#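 Infectious HCV cell culture screen: compound-treated cells (1,000/well, pre-plated 4 h) are infected with HCVcc-Cre at roughly 0.5 moi and grown 44 h. Infection is quantified by luciferase signal after 15 min substrate incubation at room temperature.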
# AMA1 RON2 block = AMA1-RON2 (P. falciparum) interaction inhibition | AlphaScreen AMA1-biotinylated RON2 peptide binding | actives 0.2% (n = 360,000) | Potency, µM (highest dose often 58.2 µM), without a hit: at the highest dose activity change, negative = inhibition, actives largely listed as inhibitors;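 note: 0% = vehicle wells and -100% = peptide control; nearly all actives have a fitted effect of over 45% in size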
#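 AMA1 (3D7) with his tag at 25 nM final met compounds first, then biotinylated RON2 peptide at 25 nM; detection used donor plus acceptor beads, 10 µg/mL apiece, read by AlphaScreen after 30 min at room temperature.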
# * marks the source's active call; other numbers are inactive results; ? = inconclusive; . = not tested or not shown; [ ] = remark or other dose. Calls come from the whole dose curve; as a rule, active = well fitted curve in the direction sought with a large enough effect; inconclusive = small, poorly fitted or top-dose-only effect, or another doubt; inactive = no such curve, though single readings can be large; an effect the other way counts as inactive or inconclusive. Unless noted, % is set by controls: 0 for no effect and ±100 for the full control effect; potency is the fitted concentration of half-maximal effect.
SMILES,Pf growth 96h,AmpC inh detg,Pf growth 48h,AmpC inh no detg,HCV inhibitor,AMA1 RON2 block
Cc1ccc(S(=O)(=O)N2Cc3ccccc3CC2C(=O)Nc2cc(C)on2)cc1 (stereo not drawn),2%,-16%,-17%,-37%,-16%,-6%
Cc1ccc(C)n1-c1ccc(-c2nnco2)cc1,12µM*,?,-6%,13%,.,.
CCC1CN(C(=O)N2CCC(C(=O)N(C)Cc3ccccc3)CC2)c2ccccc2O1 (stereo not drawn),.,1%,.,.,.,.
COc1cccc(Cn2nc3c4cc(F)ccc4n(Cc4ccc(F)cc4)cc-3c2=O)c1,1.7µM*,-2%,-1%,-15%,15%,-14%
COc1ccc(-c2cc(C(F)(F)F)c3c(n2)sc2c(O)cc(=O)[nH]c23)c(OC)c1,?,0%,?,35%,-5%,10%
CC(=O)Nc1cccc(-c2nnc(-c3ccccc3)o2)c1,.,?,28%,-12%,6%,6%
CCN(CC)CCC(c1ccc(N(C)C)cc1)c1c(OC)cc(OC)c2c(-c3ccccc3)cc(=O)oc12 (stereo not drawn),3.7µM*,2%,8.3µM*,187%,-22%,18µM*
Cc1ccc(C(C)C)c(OCC(=O)NCC2(N3CCOCC3)CCCCC2)c1,.,-1%,.,.,.,.
OCCn1c(CSc2nnc(-c3ccco3)n2-c2ccccc2)nc2ccc(Cl)cc21,.,?,12µM*,207%,-17%,-3%
O=S(=O)(c1ccc(Br)cc1)c1nnn2c1nc(Nc1cccc(C(F)(F)F)c1)c1sccc12,.,3%,.,.,.,.
Nc1ncc(S(=O)(=O)N2CCN(c3ccccc3)CC2)cn1,.,-5%,.,.,.,.
COc1ccc(-c2cc(=O)oc3cc(OC(C)C(=O)NC4CC4)ccc23)cc1 (stereo not drawn),2.9µM*,5%,?,-10%,10%,9%
Cc1ccc(C2=NC(c3ccc(F)cc3)=Nc3ccc(C)cc3N2)cc1,.,20%,.,.,.,.
COc1cc(OC)cc(-c2c(C#Cc3ccsc3)c3cc(-c4cccc5[nH]cc(C=O)c45)ccc3n2C)c1,.,.,.,-28%,10µM*,12%
Cc1ccc2cc(C#N)c(N3CCCN(C(=S)NCCCN(C)C)CC3)nc2c1,?,-13%,10µM*,64%,10µM*,3%
COCCCn1nnnc1SCC(=O)Nc1ccc2c(c1)OCCO2,13µM*,-8%,33%,-1%,12%,-4%
Cc1ccc(O)c(C(=O)c2cc(C#N)c(=O)n(C(C)c3ccccc3)c2)c1 (stereo not drawn),5.9µM*,1%,3.3µM*,-28%,-24%,-7%
CC(=O)N1CC(C)Sc2ccc(S(=O)(=O)NCCc3ccccc3)cc21 (stereo not drawn),?,1%,38%,33%,?,-7%
COc1ccc(NC(=O)CSc2nnc(-c3nonc3NC(C)=O)n2C)cc1Cl,.,-2%,.,.,.,.
COc1cccc(CN2CCC(N(CCc3ccccc3)Cc3ccccc3)CC2)c1OC,22%,-1%,?,85%,11µM*,-21%[11.6 µM]
O=C(NCc1cccs1)c1ccc(CSc2nc3ccncc3n2Cc2ccccc2)cc1,.,2%,.,.,.,.
COc1ccc(S(=O)(=O)n2nc(-c3ccc(Cl)cc3)cc2N)cc1OC,?,-4%,.,-8%,?,-5%
Cc1ccc2[nH]c3c(=O)n(CC(=O)N4CCCCC4)ncc3c2c1,.,17%,.,.,.,.
CCc1ccc(-n2nc(CO)c(C(=O)NC)n2)cc1,.,1%,.,.,.,.
CCCNCC1C(Oc2ccc(Cl)cc2)C(=O)N1c1ccccc1C (stereo not drawn),7%,-10%,10µM*,3%,-21%,3%
SMILES,Pf growth 96h,AmpC inh detg,Pf growth 48h,AmpC inh no detg,HCV inhibitor,AMA1 RON2 block
CC(C)[C@@H](C(=O)N1CCN(Cc2ccc3c(c2)OCO3)CC1)n1nnc2ccccc2c1=O,13µM*,0%,?,111%,?,-16%
Cc1ccc(NC(=O)c2ccc(=O)[nH]n2)cc1S(=O)(=O)Nc1ccc(SC(F)F)cc1,.,.,.,-31%,3.2µM*,-12%
OC(C#CCN1CCCC1)(c1ccccc1)c1ccccc1,9.5µM*,?,?,0%,.,-1%
Cc1ccc(C)c(NC(=O)Cn2c(=O)n(Cc3ccc4c(c3)OCO4)c(=O)c3oc4ccccc4c32)c1,.,2%,.,.,.,.
CCOCCCNC(=O)C1CCN(c2nc3ccc(Cl)cc3[nH]2)CC1,.,20%,.,.,.,.
CCC1(CC)Cc2ccccc2C(=O)N1,22%,1%,5%,-5%,-5%,13%
CC(C)(Oc1ccc(Cl)cc1)C(=O)NC1CCCCC1,-2%,7%,12µM*,13%,20%,6%
CSc1ccccc1NC(=O)CN(C)CC(=O)Nc1ccc(S(=O)(=O)N2CCCC2)cc1,.,.,.,-26%,11%,-3%
COc1ccc(CCN(C)CCc2ccc(OC)c(OC)c2)cc1OC,.,.,.,.,-21%,18%
O=C(Nc1nc(-c2cc3ccccc3o2)cs1)c1ccc(S(=O)(=O)N2CCCC2)cc1,13µM*,-7%,-28%,18µM*,?,15%
CC(C)c1ccc(S(=O)(=O)/N=C2/C=C(Sc3ncn[nH]3)C(=O)c3ccccc32)cc1,?,2%,1.3µM*,-49%,2.5µM*,-4%[11.6 µM]
CCn1c(Oc2ccc(F)cc2F)nc2c1c(=O)n(C)c(=O)n2C,.,0%,.,.,.,.
Cn1nc(C(F)(F)F)c2cc(C(=O)O)sc21,-20%,-2%,-3%,-3%,6%,-13%
C#CCOCCOCCOCCNc1nc(N2CCN(C(=O)CCCCCCCCCCNC(=O)Cn3cc(C[C@@H](C)O)nn3)CC2)nc(N2CCN(C(=O)CCCCCCCCCCNC(=O)[C@H](CCCN=C(N)N)n3cc(C[C@@H](C)CC)nn3)CC2)n1,1µM*,?,1.3µM*,201%,6%,?
COc1cccc(C(=O)Nc2cccc(C(=O)OCc3cc(=O)n4c5c(sc4n3)CCCC5)c2)c1,.,14%,.,.,.,.
Cc1ccc(CNC(=O)c2c(C)oc3nc(C)nc(N4CCOCC4)c23)cc1,.,15%,.,.,.,.
O=C(Nc1ccc2nc(-c3cccs3)c(-c3cccs3)nc2c1)NC1CC1,9.3µM*,-5%,.,-36%,25µM*,7%
CN1CCN(C(c2ccccn2)c2cc(Cl)c3cccnc3c2O)CC1 (stereo not drawn),?,-1%,4.7µM*,26%,?,-75%
Cc1c(Br)c([N+](=O)[O-])nn1CC(=O)N1CCCc2ccccc21,2.3µM*,3%,26%,-6%,-3%,-4%
Cc1ccc(C)c(S(=O)(=O)N2CCN(C(=O)Cc3c(F)cccc3Cl)CC2)c1,-8%,-17%,?,16%,-23%,?
